Records with an inconclusive call do not appear. A call without a number means that no potency is given here. Calls of active or inactive are those of the source. Unless noted, calls come from the whole dose curve; as a rule, active = well fitted curve in the direction sought with a large enough effect; inconclusive = small, poorly fitted or top-dose-only effect, or another doubt; inactive = no such curve, though single readings can be large; an effect the other way counts as inactive or inconclusive.

Cytochrome P450 2C19 (Homo sapiens), sequence (P33261 whole entry, looked up): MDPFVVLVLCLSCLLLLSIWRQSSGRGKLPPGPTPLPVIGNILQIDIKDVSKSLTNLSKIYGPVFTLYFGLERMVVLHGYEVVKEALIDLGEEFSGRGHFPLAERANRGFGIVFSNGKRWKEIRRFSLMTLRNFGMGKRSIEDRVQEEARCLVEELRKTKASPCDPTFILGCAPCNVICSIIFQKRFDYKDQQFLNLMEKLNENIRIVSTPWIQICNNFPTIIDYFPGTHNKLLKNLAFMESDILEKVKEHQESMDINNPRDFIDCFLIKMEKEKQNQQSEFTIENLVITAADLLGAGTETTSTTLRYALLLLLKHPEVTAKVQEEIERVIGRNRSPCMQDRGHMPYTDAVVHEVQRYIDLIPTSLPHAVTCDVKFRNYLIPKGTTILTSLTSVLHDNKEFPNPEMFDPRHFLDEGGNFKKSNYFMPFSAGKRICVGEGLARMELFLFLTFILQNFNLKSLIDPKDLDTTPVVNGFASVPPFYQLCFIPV

One assay addresses Cytochrome P450 2C19 (Homo sapiens) (UniProt P33261). As to the kind of experiment: qHTS Assay for Inhibitors and Substrates of Cytochrome P450 2C19 (AID 899). Note: nearly all actives have a fitted effect of over 60% in size. Note: potency is the fitted concentration of half-maximal effect. Particulars: recombinant CYP2C19, luciferin-H EGE luminescence; series mostly up to 11.4 µM. Put shortly: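 NADPH-dependent conversion of Luciferin-H EGE (10uM, at KM) by 5nM enzyme in 50mM KPO4, 60 min at 37C following 10 min compound preincubation. Stopped with luciferin detection buffer; luminescence read after 20 min.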
Turning to `CCOC(=O)OCC1OC(C#Cc2ccccc2)C=CC1OC(=O)OCC` (stereo unspecified), the Potency was 2510 nM (active).

Regarding `CCOC(=O)OCC1OC(C#Cc2ccc(Br)cc2)C=CC1OC(=O)OCC` (stereo unspecified), the Potency result was “inactive”.

`CC(C)(C)N1C(=O)[C@H]2[C@@H]3[C@H](O)[C@H](O)CC(=O)[C@H]3CC[C@H]2C1=O`: the Potency entry is “inactive”.

On to `C[C@@H](c1ccccc1)N1C(=O)[C@H]2[C@@H]3[C@H](O)C=CC(=O)[C@H]3CC[C@H]2C1=O`, for which the Potency result was “inactive”.

System in the next assay: not listed separately
As to the kind of experiment: qHTS Assay for Identification of Small Molecule Agonists for Hypoxia Response Element Signaling Pathway (AID 914; active = well fitted activation curve with a large enough effect in the signal ratio, with a control signal flat, not every such curve was filed as active; the % refers to the signal ratio). Particulars: ME-180 (cervical carcinoma) HRE-bla reporter, beta-lactamase ratio, CoCl2, 17 h; hits give high values. Put shortly:
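HRE-bla ME-180 assay for agonist-like enhancement of an EC50 CoCl2 stimulus: 17 h at 37 degrees Celsius, CCF4 for 2.5 h, ratiometric 460/530 nm signal converted to %Activity and fitted to AC50.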
(In general: qHTS replaces the single test concentration by a dilution series.)
Regarding `C/C(CCN1CCc2nc(-c3ccccc3)c(-c3ccccc3)cc2C1)=N\O[C@@H](C)c1cc(-c2c(C)cc(C)cc2C)no1`, the activation is 20.9% (inactive).

As for `CO[C@H]1COC(=O)C/C=C\[C@@H](C)COC(=O)[C@@H](OCc2ccccc2)/C=C\[C@@H]1C`, the activation was -3.25% (inactive).

As for `C/C(CCN1CCCCc2nc(C)c(C)cc21)=N\OC[C@@H](C)[C@H](OCc1ccccc1)C(C)C`, the activation was 5.09% (inactive).

As for `C/C(CCC(=O)OC[C@@H]1O[C@H](C#Cc2ccccc2)C=C[C@@H]1Oc1ccc(C)cc1)=N/OC[C@@H](C)[C@H](OCc1ccccc1)C(C)C`, the activation was 14.9% (inactive).

System in another assay: not listed separately
Nature of the assay: Confirmation and Secondary Assay for Modulators of Hemoglobin Beta Chain Splicing at IVS2 705 locus (AID 930).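 Note: HeLa cells stably expressing the EGFP-705 splicing reporter; GFP fluorescence per well restored by corrected splicing of the IVS2-705 intron in EGFP.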 The conditions noted are these: HeLa EGFP-705 splicing reporter, GFP fluorescence, 48 h; series mostly up to 46.1 µM. Put shortly:
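HeLa IVS2-705 EGFP reporter cells, 500/well, compound 2 d at 37C; correct splicing yields fluorescent EGFP. Control: 500 nM antisense PNA. Read-out: total peak GFP intensity.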
On to `CCCCCC(=O)O[C@@]1(C(C)=O)CCC2C3CCC4=CC(=O)CC[C@@]4(C)C3CC[C@]21C` (stereo partly specified), for which the result was inactive.

For the compound `COC(=O)CC1[C@@]2(C)C[C@]34OC5(C)OC6(C7CC(=O)OC(c8ccoc8)[C@]7(C)CCC6(O5)[C@]13C)C(OC(C)=O)[C@]4(OC(C)=O)C2OC(C)=O` (stereo partly specified), the result was inactive.

For `COc1c(CC(=O)c2cc3c(cc2O)OC(C)(C)C(O)C3)ccc2c1C=CC(C)(C)O2` (stereo unspecified), the result was inactive.

The record behind these values is PubChem BioAssay (NCATS).
